Experimental data published in the supplement of paper PMC10849652.
Of roughly 7,900 targets only a part is listed; those with a hit were picked by preference. About 0.6% of all pairs of compound and target were hits. Unmarked numbers belong to inactive results.

Columns and labels:
Assay in all cases: log2 fold change, soluble protein after heating vs DMSO (PISA); higher = thermal stabilisation; K562 cells, 10 uM, 30 min; active = over 0.2 and 3.5 SD of the protein, either way, in both replicates (recomputed)
erlotinib = compound: C#Cc1cccc(Nc2ncnc3cc(OCCOC)c(OCCOC)cc23)c1 [erlotinib]
Outline: (§1)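 Soluble protein was defined as the supernatant after 21,000xg for 90 min. It came from K562 cells at 2×10^6 cells/mL given 10 μM compound for 30 min, heated in aliquots for 3 min across 48°C-58°C, pooled, and extracted in PBS with 0.5% NP-40 at 4°C, and was quantified by TMTpro 16plex LC-MS/MS with equalised channel sums. Thermal stability against control samples, from duplicates, is reported as log2 fold change.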

[1] = compound: C/C(=N\NC(=O)C1=CC(=CC=C1)S(=O)(=O)N2CCOCC2)/C3=C(C=CC(=C3)Cl)O
Outline: as §1

[2] = compound: C1=CC(=C(C=C1Cl)C2=NC3=NC=CN=C3C(=N2)NC4=CC=NC=C4)F
Outline: as §1

[3] = compound: C1=CC(=CC=C1C2=NC3=C(N2)C=C(C=C3)C(=O)N)OC4=CC=C(C=C4)Cl
Outline: as §1

[4] = compound: C1=CC2=C(C=CC(=C2)/C=C\3/C(=O)NC(=NCC4=CC=CS4)S3)N=C1
Outline: as §1

[5] = compound: C1=CC2=NC=CN=C2C=C1/C=C/3\C(=O)NC(=O)S3
Outline: as §1

[6] = compound: C1=CC=C(C=C1)C2=NC(=C(N2)C3=CC=NC=C3)C4=CC(=C(C=C4)Cl)O
Outline: as §1

[7] = compound: C1=CC=C2C(=C1)C3=NNC4=CC=CC(=C43)C2=O
Outline: as §1

[8] = compound: C1CCN(C1)C(=O)NC2=CC=CC(=C2)NC3=NC=C(C(=N3)NCCC4=CN=CN4)Br
Outline: as §1

[9] = compound: C1CN(CCC1(CC2=CC=C(C=C2)Cl)N)C3=NC=NC4=C3C=CN4
Outline: as §1

Chain of UniProt Q86Y07 (Q86Y07 whole entry, looked up): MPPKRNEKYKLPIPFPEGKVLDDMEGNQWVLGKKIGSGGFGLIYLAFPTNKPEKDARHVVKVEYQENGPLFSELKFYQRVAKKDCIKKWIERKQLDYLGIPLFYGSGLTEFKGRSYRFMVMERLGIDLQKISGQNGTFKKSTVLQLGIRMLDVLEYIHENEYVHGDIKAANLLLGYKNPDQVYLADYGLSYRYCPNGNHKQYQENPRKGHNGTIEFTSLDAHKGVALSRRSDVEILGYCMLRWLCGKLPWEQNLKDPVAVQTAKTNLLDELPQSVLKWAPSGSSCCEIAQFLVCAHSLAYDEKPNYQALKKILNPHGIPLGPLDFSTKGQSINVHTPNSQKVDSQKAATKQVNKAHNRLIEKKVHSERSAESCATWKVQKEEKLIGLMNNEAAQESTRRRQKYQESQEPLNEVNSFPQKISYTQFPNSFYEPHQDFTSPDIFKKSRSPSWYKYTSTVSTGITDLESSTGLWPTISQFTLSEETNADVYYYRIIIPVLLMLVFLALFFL
Chain of UniProt O94874 (O94874 whole entry, looked up): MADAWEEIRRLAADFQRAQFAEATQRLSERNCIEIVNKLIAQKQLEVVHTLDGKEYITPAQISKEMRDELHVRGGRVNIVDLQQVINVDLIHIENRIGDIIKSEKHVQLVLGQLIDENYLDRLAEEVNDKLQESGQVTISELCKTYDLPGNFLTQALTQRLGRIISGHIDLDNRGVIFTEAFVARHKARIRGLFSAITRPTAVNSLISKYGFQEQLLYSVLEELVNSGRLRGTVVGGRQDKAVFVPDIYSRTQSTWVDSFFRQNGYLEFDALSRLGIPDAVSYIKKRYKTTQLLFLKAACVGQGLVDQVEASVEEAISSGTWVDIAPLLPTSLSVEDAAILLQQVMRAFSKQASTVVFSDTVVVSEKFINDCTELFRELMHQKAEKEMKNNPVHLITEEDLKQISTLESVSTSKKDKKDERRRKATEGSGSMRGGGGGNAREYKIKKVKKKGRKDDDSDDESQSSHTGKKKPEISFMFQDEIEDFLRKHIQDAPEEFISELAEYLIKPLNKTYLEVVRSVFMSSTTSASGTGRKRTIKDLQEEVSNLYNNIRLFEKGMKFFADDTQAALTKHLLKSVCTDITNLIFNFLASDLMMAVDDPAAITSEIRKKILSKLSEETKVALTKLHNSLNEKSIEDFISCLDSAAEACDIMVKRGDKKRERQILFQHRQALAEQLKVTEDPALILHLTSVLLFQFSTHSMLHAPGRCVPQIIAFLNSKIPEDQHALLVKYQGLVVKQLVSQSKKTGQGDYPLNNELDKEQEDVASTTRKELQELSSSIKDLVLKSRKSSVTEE
Chain of UniProt Q8N4H5 (Q8N4H5 whole entry, looked up): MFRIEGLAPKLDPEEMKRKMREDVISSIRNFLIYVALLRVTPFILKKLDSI
Chain of UniProt Q15388 (Q15388 whole entry, looked up): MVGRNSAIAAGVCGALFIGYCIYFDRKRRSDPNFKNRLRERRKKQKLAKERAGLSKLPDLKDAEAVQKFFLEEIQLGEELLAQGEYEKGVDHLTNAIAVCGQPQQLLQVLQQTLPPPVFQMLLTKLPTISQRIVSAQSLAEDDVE
Chain of UniProt O95801 (O95801 whole entry, looked up): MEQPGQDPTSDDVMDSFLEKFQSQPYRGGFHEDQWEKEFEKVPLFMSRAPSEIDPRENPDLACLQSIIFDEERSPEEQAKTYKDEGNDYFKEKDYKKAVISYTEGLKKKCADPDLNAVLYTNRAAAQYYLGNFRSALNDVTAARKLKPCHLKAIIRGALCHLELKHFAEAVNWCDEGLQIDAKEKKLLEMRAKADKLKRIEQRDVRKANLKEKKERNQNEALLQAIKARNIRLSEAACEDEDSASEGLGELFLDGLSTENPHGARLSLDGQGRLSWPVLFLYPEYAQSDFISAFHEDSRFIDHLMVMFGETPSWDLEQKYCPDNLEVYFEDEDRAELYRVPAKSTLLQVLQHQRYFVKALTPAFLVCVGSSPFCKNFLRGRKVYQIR
Chain of UniProt Q9H6R7 (Q9H6R7 whole entry, looked up): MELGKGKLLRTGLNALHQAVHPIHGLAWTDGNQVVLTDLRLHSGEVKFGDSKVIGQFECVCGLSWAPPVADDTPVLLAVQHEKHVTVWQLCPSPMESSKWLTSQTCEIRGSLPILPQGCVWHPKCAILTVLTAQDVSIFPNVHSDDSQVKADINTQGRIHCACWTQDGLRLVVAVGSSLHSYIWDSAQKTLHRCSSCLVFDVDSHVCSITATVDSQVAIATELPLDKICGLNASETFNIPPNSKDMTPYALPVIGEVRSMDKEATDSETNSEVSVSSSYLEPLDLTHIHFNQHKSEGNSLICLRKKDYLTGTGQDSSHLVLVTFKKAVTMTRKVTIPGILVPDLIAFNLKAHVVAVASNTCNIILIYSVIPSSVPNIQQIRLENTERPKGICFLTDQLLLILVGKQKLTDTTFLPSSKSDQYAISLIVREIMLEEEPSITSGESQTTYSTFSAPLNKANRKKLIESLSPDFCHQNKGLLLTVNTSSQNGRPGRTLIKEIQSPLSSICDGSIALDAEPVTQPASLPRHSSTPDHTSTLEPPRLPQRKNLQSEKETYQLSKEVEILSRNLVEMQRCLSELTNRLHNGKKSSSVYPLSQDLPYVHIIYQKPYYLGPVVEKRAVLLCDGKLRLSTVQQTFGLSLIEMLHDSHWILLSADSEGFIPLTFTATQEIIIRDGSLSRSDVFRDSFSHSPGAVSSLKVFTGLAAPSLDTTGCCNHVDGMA
Chain of UniProt Q9UHP3 (Q9UHP3 whole entry, looked up): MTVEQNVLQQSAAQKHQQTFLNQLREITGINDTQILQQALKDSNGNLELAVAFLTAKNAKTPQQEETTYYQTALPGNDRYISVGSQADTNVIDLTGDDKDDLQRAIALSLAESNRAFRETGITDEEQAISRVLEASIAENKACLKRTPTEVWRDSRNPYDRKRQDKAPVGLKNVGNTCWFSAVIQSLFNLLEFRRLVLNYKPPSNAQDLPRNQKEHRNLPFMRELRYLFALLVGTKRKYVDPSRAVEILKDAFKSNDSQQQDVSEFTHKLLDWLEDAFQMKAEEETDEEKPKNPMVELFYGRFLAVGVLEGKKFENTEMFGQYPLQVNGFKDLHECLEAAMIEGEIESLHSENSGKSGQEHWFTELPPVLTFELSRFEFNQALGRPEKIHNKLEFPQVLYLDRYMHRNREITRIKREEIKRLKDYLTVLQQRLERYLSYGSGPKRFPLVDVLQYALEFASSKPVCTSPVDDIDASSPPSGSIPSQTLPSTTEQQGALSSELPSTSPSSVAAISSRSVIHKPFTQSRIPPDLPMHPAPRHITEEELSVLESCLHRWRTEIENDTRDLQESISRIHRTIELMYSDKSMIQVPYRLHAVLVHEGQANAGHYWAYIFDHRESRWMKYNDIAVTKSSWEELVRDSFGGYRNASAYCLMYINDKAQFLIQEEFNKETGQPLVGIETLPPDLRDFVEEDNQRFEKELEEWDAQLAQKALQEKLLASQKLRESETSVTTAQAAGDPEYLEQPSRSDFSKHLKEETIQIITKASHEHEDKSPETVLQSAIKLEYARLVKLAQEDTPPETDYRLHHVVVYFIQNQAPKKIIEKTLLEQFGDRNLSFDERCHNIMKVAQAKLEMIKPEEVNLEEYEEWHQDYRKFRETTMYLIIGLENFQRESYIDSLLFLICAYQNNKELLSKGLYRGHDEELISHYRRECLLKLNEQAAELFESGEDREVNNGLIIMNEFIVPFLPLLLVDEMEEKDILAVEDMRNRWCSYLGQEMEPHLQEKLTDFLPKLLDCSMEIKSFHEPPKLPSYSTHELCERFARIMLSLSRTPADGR

Target | log2 fold change (erlotinib) | log2 fold change [1] | log2 fold change [2] | log2 fold change [3] | log2 fold change [4] | log2 fold change [5] | log2 fold change [6] | log2 fold change [7] | log2 fold change [8] | log2 fold change [9]
USP25 isoform 3 (UniProt Q9UHP3) | 0.007 | 0.086 | 0.02 | 0.002 | 0.028 | 0.005 | -0.024 | 0.011 | -0.038 | 0.043
WDCP (UniProt Q9H6R7) | 0.083 | -0.003 | 0.058 | 0.065 | -0.015 | 0.134 | -0.022 | -0.068 | -0.012 | -0.011
TTC4 (UniProt O95801) | 0.094 | 0.081 | 0.016 | 0.005 | 0.061 | -0.007 | 0.081 | 0.025 | -0.057 | -0.018
TOMM20 (UniProt Q15388) | 0.073 | -0.01 | -0.013 | 0.004 | 0.012 | 0.018 | 0.049 | -0.006 | 0.007 | 0.027
UFL1 (UniProt O94874) | 0.06 | 0.075 | 0.037 | -0.03 | 0.021 | 0.021 | 0.069 | 0.096 | -0.012 | -0.101
UBA52 (UniProt P62987) | -0.113 | -0.266 | -0.659 | 0.093 | -0.311 | -0.024 | -0.029 | -0.082 | 0.165 | -0.04
VRK2 (UniProt Q86Y07) | 0.004 | 0.014 | -0.021 | -0.026 | -0.065 | 0.011 | -0.02 | 0.118 | 0.013 | 0.072
TOMM5 isoform 2 (UniProt Q8N4H5) | -0.115 | 0.063 | 0.378 (active) | 0.134 | 0 | 0.052 | -0.123 | -0.003 | -0.038 | -0.047
